# Hits are enriched below; roughly 7.5% of the tested compounds scored in any of these assays.
# NPC1 prom act: NPC1 promoter activation | hit rate 2.4% among 320,000 | AID 485313 | Huh7 NPC1 promoter luciferase reporter, 24 h | Potency, µM (doses to about 9.22 µM), inactives show top-dose activation, hits mostly activators; further: % of control where 0% means no effect; nearly all actives have a fitted effect of over 60% in size
#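 Readout is luciferase luminescence, reflecting NPC1 promoter activation in stably transfected Huh7 cells after 24 h compound exposure at 37 °C in reduced-serum medium with 10% FBS.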
# SMN2 splice enh: enhancers of SMN2 splice variant expression; HEK293 SMN2-luciferase splicing reporter, luminescence, 30-36 h; Potency, µM (highest dose often 46.1 µM), for the others: top-dose activity change, positive = activation, usual class: activators; hit rate 2.8% among 210,000; further: % of control where 0% means no effect; nearly all actives have a fitted effect of over 55% in size
#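 qHTS luciferase splicing reporter: luminescence rises when SMN2 exon 7 is included in transfected HEK293 cells. Compound exposure lasted 30-36 h at 37C, with 4.5 mM final sodium butyrate as control, followed by a ONE-Glo read.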
# FLuc counter: inhibits or activates purified firefly luciferase, miR-21 counter-screen. purified FLuc, Km substrates, luminescence inhibition. AID 588342. Potency, µM (titrated, usually from 57.5 µM), inactives show top-dose activity change, negative = inhibition, hits mostly inhibitors. hit rate 6.9% among 360,000;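 further: plate controls were vehicle for no effect and reference inhibitor for full effect; nearly all actives have a fitted effect of over 55% in size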
# Target sequence (P08659 whole entry, looked up): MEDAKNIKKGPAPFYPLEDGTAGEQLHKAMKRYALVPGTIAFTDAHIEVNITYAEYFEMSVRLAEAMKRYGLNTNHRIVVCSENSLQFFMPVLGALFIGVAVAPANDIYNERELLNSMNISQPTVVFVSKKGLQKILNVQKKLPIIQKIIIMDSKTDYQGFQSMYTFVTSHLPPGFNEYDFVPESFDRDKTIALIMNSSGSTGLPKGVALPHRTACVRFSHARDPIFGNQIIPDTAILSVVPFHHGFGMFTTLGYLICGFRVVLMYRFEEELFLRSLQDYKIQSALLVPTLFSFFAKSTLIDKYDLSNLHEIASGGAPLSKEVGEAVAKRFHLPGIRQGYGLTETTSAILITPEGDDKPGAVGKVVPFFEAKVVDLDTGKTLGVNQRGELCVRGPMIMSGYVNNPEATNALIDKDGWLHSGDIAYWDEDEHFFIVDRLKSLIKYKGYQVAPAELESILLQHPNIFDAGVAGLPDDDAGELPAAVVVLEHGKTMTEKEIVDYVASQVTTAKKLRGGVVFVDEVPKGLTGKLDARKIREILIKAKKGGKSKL
#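 Purified P. pyralis luciferase (10nM final) with 10uM D-luciferin and 10uM ATP (Km levels) in 50mM Tris acetate pH 7.5, 10mM Mg acetate, 0.01% Tween-20, 0.05% BSA; qHTS 6-point titration, ~60 µM downward; luminescence read.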
# ELG1 genotoxic: genotoxicity induction in ELG1-luciferase HEK293T cells; HEK293T ELG1-luciferase reporter, luminescence, 16 h; Potency, µM (series often up to 46 µM), for inactives: at the highest dose activity change, positive = activation, usual class: activators; hit rate 1.3% among 330,000; AID 504466; further: % of control where 0% means no effect; nearly all actives have a fitted effect of over 60% in size
#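 Step 1: seed 2,000 HEK293T ELG1-luciferase cells per well. Step 2: add compound or DMSO, incubate 16 hr at 37 °C. Step 3: ONE-Glo, 30 min at room temperature, read luminescence.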
# Rab9 prom act: activators of Rab9 promoter. Huh7 Rab9 promoter-luciferase reporter, luminescence, 24 h. Potency, µM (highest dose often 9.22 µM), without a hit: at the top dose activation, negative = inhibition, usual class: activators. hit rate 2.8% among 320,000. AID 485297; further: % of control where 0% means no effect; nearly all actives have a fitted effect of over 60% in size
#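 Rab9 promoter-driven luciferase in stably transfected Huh7 cells; 1500 cells/well rested 2 h, exposed to compound in DMSO for 24 h at 37 °C, 5% CO2. Luminescence read 10 min after adding luciferase reagent at ambient temperature.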
# Numbers without * were called inactive; ? = inconclusive; · = not tested or not shown. The call rests on the fitted dose curve; in most records, active means well fitted curve in the direction sought with a large enough effect; inconclusive means small, poorly fitted or top-dose-only effect, or another doubt; inactive means no such curve, though single readings can be large; an effect the other way counts as inactive or inconclusive. Potency means the concentration at half of the fitted maximal effect.
SMILES,NPC1 prom act,SMN2 splice enh,FLuc counter,ELG1 genotoxic,Rab9 prom act
O=C(CCN1C(=O)c2ccccc2C1=O)Nc1ccc(-c2nc3ccccc3s2)cc1,1.26µM*,·,?,10.3µM*,0.398µM*
COc1ccc(C(=O)Cn2c(Br)nc3c2c(=O)n(C)c(=O)n3C)cc1OC,-3.6%,-46.7%,4.7%,-3.7%,-5.5%
O=C1CCCCC1Sc1nnc(Nc2ccccc2)s1 (stereo not given),2.51µM*,10µM*,19µM*,?,3.16µM*
NCCC[C@@H](CC(=O)N[C@@H]1CCNC[C@H]1C(=O)N[C@H](CC(=O)N[C@@H](CCC(=O)O)CC(=O)O)Cc1ccccc1)NC(=O)C[C@H](Cc1ccccc1)NC(=O)[C@@H]1CNCC[C@H]1N,·,-3.4%,·,·,·
Cc1csc(NC(=O)Nc2cccc(Cl)c2)n1,?,11.2µM*,5.36µM*,?,?
COc1ccc(C(=O)/C=C/c2ccccc2)cc1,·,20.6%,·,·,·
Cc1cc(NC(=O)CSc2nc3ccsc3c(=O)n2NC(=O)c2ccccc2)no1,-3.3%,?,0.7%,2.8%,14.3%
CSc1cccc(NC(=O)c2sc3nc4n(c(=O)c3c2C)CCC4)c1,3.55µM*,·,26.9µM*,?,?
Cc1cccc(NC(=O)CSc2nccn2Cc2ccco2)c1,3.16µM*,·,15.1µM*,?,2.82µM*
COc1cccc(CNC(=O)Cn2ncn3cccc3c2=O)c1OC,2.7%,·,-0.1%,8.9%,4.5%
Cc1cc(C)c(C#N)c(SC(C(=O)NC(C)(C)C)c2ccccc2)n1 (stereo not given),-2.6%,·,1.1%,2.6%,1.4%
CCCCn1c(N)c(N(CCC(C)C)C(=O)c2sc3nc4n(c(=O)c3c2C)CCC4)c(=O)[nH]c1=O,-6.3%,·,5.9%,-5.4%,8.0%
Cc1ccnc(N2CCC(C(=O)Nc3ccc4c(c3)OCCO4)CC2)n1,0.5%,·,?,3.4%,14.4%
c1cnc2ccc(-c3ccc4ncccc4c3)cc2c1,1µM*,·,0.601µM*,?,0.447µM*
O=C(N/N=C/c1ccc(N2CCOCC2)cc1)c1ccccc1NS(=O)(=O)c1cccs1,-0.5%,26.8%,?,-0.2%,2.3%
CN(C)c1ccc(NC(=S)NC23CC4CC(CC(C4)C2)C3)cc1,-2.0%,·,12µM*,?,?
COc1ccc(CCCC(=O)Nc2ccccc2F)cc1,18.9%,14.5%,13.5µM*,?,?
COCC1CCCN(C(=O)c2ccc3nc(Cc4cccc(Cl)c4)oc3c2)C1 (stereo not given),3.16µM*,·,13.5µM*,?,2.24µM*
COc1ccc2oc(=N)c(C(=O)Nc3cccc(C)c3C)cc2c1,2.24µM*,·,0.757µM*,?,4.47µM*
O=[N+]([O-])c1ccccc1S(=O)(=O)Nc1ccc(-c2ccc(N3CCOCC3)nn2)cc1,17.2%,·,?,2.6%,18.6%
Cc1cc(NC(=O)Nc2ccccc2F)ccc1Br,1.41µM*,·,2.39µM*,?,1.26µM*
O=C1NC(c2cccs2)Nc2sc3c(c21)CCCC3 (stereo not given),2.82µM*,?,6.75µM*,8.4%,3.55µM*
COCCCNC(=O)c1ccc2c(c1)ncn2-c1ccc(C)cc1C,-6.8%,·,7.4%,-0.9%,-2.3%
O=C(CCN1C(=O)c2ccccc2C1=O)Nc1nc2ccccc2s1,7.5%,14.5%,19µM*,16.2%,0.9%
COc1ccc(OCc2cc(C(=O)N[C@H]3CCCCNC3=O)no2)c(Cl)c1,?,·,10.7µM*,?,?
SMILES,NPC1 prom act,SMN2 splice enh,FLuc counter,ELG1 genotoxic,Rab9 prom act
Cc1cc(C(=O)CSc2nnc(Nc3ccccc3F)s2)c(C)n1CC1CCCO1 (stereo not given),-2.8%,-9.0%,15.1µM*,-5.7%,-2.2%
Cc1nn(-c2ccccc2)c(C)c1/C=N/NC(=O)c1cc(C(C)(C)C)[nH]n1,-1.0%,?,?,-0.7%,-2.7%
Nc1c(-c2cccs2)cnn1-c1nc(-c2ccc(Cl)cc2Cl)cs1,-2.0%,3.1%,?,5.1%,0.1%
COc1ccc(OC)c2sc(N3CCN(C(=O)C(C)(C)C)CC3)nc12,·,·,13.5µM*,·,·
COc1cccc(/C=N/Nc2ncnc(Cl)c2N)c1O,-15.2%,·,9.53µM*,13µM*,-24.4%
CNC(=S)N1CCN(c2nc3ccccc3s2)CC1,?,·,16.9µM*,17.1%,?
Cc1ccc2c(c1)C(=NC1CCCCC1)c1cc3ccccc3nc1-2,10.7%,2.82µM*,15.1µM*,?,?
O=C(NCCc1ccccc1)c1ccc(CSc2nc3cccnc3n2Cc2ccccc2F)cc1,·,·,-12.3%,·,·
Cc1nc2ccc(NC(=O)c3ccc(S(=O)(=O)N(C)C)cc3)cc2s1,-2.9%,-7.9%,-6.3%,-0.1%,2.3%
Cc1cnc(NC(=O)c2ccc3c(c2)OCCO3)s1,?,·,0.107µM*,?,0.1µM*
CSc1ccccc1C(=O)Nc1c(C)cccc1C,-4.3%,·,3.2%,0.0%,-2.4%
CC1(C)Cc2c(cnn2-c2ccc(F)cc2)C(NC(=O)CCn2cncn2)C1 (stereo not given),12.5%,·,?,?,18.1%
Cc1ccc(NC(=O)COc2ccc(Br)cc2CO)cc1,21.4%,-25.2%,13.5µM*,18.2%,21.1%
COc1ccc(NC(=O)CN(C)C(=O)CNC(=O)c2sc3ccccc3c2Cl)cc1,?,·,3.01µM*,?,?
Cc1nnc(NC(=O)COc2ccc3c(C)cc(=O)oc3c2)s1,-1.4%,5.1%,0.9%,0.7%,-3.7%
CNc1nc(-c2c[nH]c3ccccc23)cs1,9.7%,11.6%,?,8.0%,13.2%
COc1cc2ccccc2cc1C(=O)NC(=S)Nc1ccc(C(=O)O)cc1,26.4%,·,?,12.5%,?
Clc1cccc(CN2CCSCC2)c1,4.7%,·,5.7%,0.2%,7.0%
O=C(N/N=C/C=C\c1ccccc1[N+](=O)[O-])c1ccncc1,2.2%,-26.5%,-1.9%,0.1%,-9.7%
CCCCN(CC)CCNC(=O)c1cc2c(=O)[nH]c3ccccc3c2n1C,-0.2%,-7.1%,-0.8%,-0.2%,-7.9%
S=C1NC(c2ccccc2)=NCN1c1ccccc1,14.6%,11.3%,-14.7%,21.0%,23.6%
CN(C)c1ccc(-c2nnn(Cc3ccccc3Br)n2)cc1,?,11.8%,13.5µM*,?,?
Cc1cc(-c2ccc(C)c(S(=O)(=O)Nc3ccc(C)c(N(C)C)c3)c2)on1,·,·,-16.2%,·,·
CC(C)c1cc(-c2nc(-c3cccc(Cl)c3)no2)n[nH]1,·,·,6.75µM*,·,·
C/C(=N\NC(=O)COc1ccccc1F)c1cc2ccccc2o1,?,?,10.7µM*,?,?
CCOc1ccc(NC(=O)CSc2ccc(-c3ccccn3)nn2)cc1,1.0%,·,-7.7%,14.6%,-0.1%
C/C(=N\Nc1nc2ccccc2[nH]1)c1ccccn1,?,·,0.849µM*,2.51µM*,28.8%
Cc1cc(/C=c2\sc3nc4ccccc4n3c2=O)c(C)n1-c1ccc(C(=O)O)cc1,?,-22.4%,15.1µM*,4.7%,16.4%

# Assay outcomes (PubChem BioAssay)
